Assay outcomes as filed in PubChem BioAssay.
Most compounds without a hit are left out; they make up all but 2.3% or so of the library.
Kir21 inh: inhibitors of mouse Kir2.1 inward-rectifier potassium channel; Inward rectifier potassium channel 2 (Mus musculus), P35561; HEK293-Kir2.1, FluxOR thallium flux fluorescence; hits give low values; B-score at 10 µM; hit rate 0.85% among 310,000;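 active = fluorescence ratio B-score at or below minus 3 SD of library scores, with starting-brightness B-score within 2 SD, cut at about -4.2 in these data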;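 note: channel flux triggered by added potassium and thallium sulfate stimulus; B-score of peak minus minimum fluorescence over baseline after thallium stimulus; more negative B-score means stronger Kir2.1 block with less thallium influx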
M18AAP inhibitor: PfM18AAP inhibitors, malaria aminopeptidase, primary screen, biochemical, QFRET, recombinant enzyme. M18 aspartyl aminopeptidase (Plasmodium falciparum 3D7). H-Glu-NHMec fluorogenic cleavage. inhibition, % at 7.35 µM. hit rate 1.2% among 290,000;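 active = inhibition above the campaign mean inhibition over all tested compounds plus 3 SD, cut at about 28% in these data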
Rce1 inhib: yeast Rce1p protease inhibitors, primary screen, biochemical, fluorescence, cell-free homogeneous; CAAX prenyl protease 2 (Saccharomyces cerevisiae (strain ATCC 204508 / S288c)), Q03530; AID 2563, 2010; yeast membranes, quenched prenylated peptide cleavage fluorescence; calls only; hit rate 0.27% among 290,000;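 active = fall in fluorescence gain of 50% or more versus controls, with final raw signal at or below 3038400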
Target sequence (Q03530 whole entry, looked up): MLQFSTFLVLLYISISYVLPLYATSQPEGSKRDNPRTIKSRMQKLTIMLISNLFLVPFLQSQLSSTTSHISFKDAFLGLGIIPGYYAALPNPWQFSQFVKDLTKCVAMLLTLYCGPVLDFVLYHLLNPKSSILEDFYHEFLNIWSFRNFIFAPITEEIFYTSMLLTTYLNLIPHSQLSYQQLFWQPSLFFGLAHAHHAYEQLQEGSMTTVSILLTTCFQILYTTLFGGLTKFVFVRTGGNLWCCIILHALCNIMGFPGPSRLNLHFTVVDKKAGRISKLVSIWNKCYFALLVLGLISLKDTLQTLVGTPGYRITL
DNA FID counter: compounds displacing fluorescent DNA intercalator, primary screen, artefact control for HCV NS3 helicase inhibitor project, biochemical, FID fluorescence. DNA fluorescent intercalator displacement. inhibition, % at 7.9 µM. hit rate 0.17% among 290,000. AID 1845, 2009; in the data active = inhibition above about 37%;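 note: higher means more ethidium bromide displaced from hairpin DNA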
Of the large screens only hits and unclear results are named; the others gave an inactive call.

CCN(Cc1ccccc1)CC(O)COC(c1ccc(OC)cc1)c1ccc(OC)cc1 (configuration not stated)	Kir21 inh -8.8
Cc1cc(C)c2nc(N3CCCN(C(=O)c4cnccn4)CC3)c(C#N)cc2c1	Kir21 inh -4.97 (no result: Rce1 inhib)
COc1ccc(CNC(=O)c2csc(Cc3ccc(OC)cc3)n2)cc1	Kir21 inh -11
COc1ccc(Br)cc1C1Nc2cccc3cccc(c23)N1	M18AAP inhibitor 33.3
O=[N+]([O-])c1ccccc1S(=O)(=O)N1CCCc2ccccc21	none
NC(=O)c1cc[n+](Cc2ccc([N+](=O)[O-])cc2)cc1	none
NC(=O)CC(NC(=O)c1cccc(Br)c1)c1ccc(NC2CCN(Cc3ccccc3)CC2)c([N+](=O)[O-])c1 (configuration not stated)	none
CC(C)C(=O)n1nc(-c2cccnc2)nc1NCc1cccs1	none
O=C(O)c1cc2c(ccc3ccccc32)oc1=O	Rce1 inhib active
CC(Nc1cc(N2CCNCC2)ccc1[N+](=O)[O-])c1ccccc1 (configuration not stated)	Kir21 inh -7.5
C=CCSc1ccccc1C(=O)Nc1ncn[nH]1	none
CC(C)NC(=S)n1cc(C(=O)c2cc(Cl)cc(Cl)c2O)cn1	none
COc1cc(/C=C2/C(=O)ON=C2c2ccccc2)ccc1O	Kir21 inh -4.81
COc1cccc(CNCCc2c[nH]c3ccccc23)c1OCc1ccc(F)cc1	Kir21 inh -11.5
CCOc1ccc(C(=O)Nn2cnnc2)cc1OCC	M18AAP inhibitor 29
CCCCCCCCCCC[N+](C)(C)CC/C=C1/c2ccccc2Sc2ccc(Cl)cc21	Rce1 inhib active
CCOc1ccc(C(=O)OCC(=O)N2CCCC2)cc1OCC	none
CCOc1ccc(CN(C)CC(=O)Nc2ccc3c(c2)CCC3)cc1OC	none
COC(=O)c1ccccc1NC(=O)c1ccc2c(c1)OCCCO2	none
Cc1ccc(S(=O)(=O)NC(C)CCc2ccccc2)cc1 (configuration not stated)	Kir21 inh -4.8
Cc1cc(C)n2cc(CSc3ncccc3C(=O)O)nc2n1	Rce1 inhib active
COc1ccc(-n2nc(C(=O)NCC(=O)NCCC3=CCCCC3)c3ccccc3c2=O)cc1	none
c1coc(CNc2nc3ccccc3n2CCN2CCOCC2)c1	none
O=C(Cc1ccccc1)Nc1ccc(NC(=O)c2ccco2)cc1Cl	none
Cc1cc2nn(-c3cccc4ccccc34)nc2cc1NC(=O)c1cccs1	Rce1 inhib active
O=C(c1cc(-c2ccco2)nc2ccccc12)N1CCN(c2ccc(F)cc2)CC1	none
Cc1cccc(N2C(=O)/C(=C/c3cccnc3)SC2=S)c1	none (no result: Rce1 inhib)
CC(C)(C)c1ccc(C(=O)Nn2cnnc2)cc1	none
CCC(Cc1ccccc1)NC(=O)CCc1ccccc1 (configuration not stated)	Kir21 inh -5.1
COc1ccc2nc3cc(Cl)ccc3c(Nc3cc(CN4CCCC4)c(O)c(CN4CCCC4)c3)c2n1	M18AAP inhibitor 28.3, DNA FID counter 103.1
CN1CCN(NC(=O)c2cc(-c3ccc(Cl)s3)nc3ccccc23)CC1	Kir21 inh -4.5 (no result: Rce1 inhib)
Cc1nnnn1/C(=C\c1ccccc1)C(=O)OCC(=O)Nc1ccc(Cl)cc1F	Kir21 inh -7.29 (no result: M18AAP inhibitor, DNA FID counter)
COc1ccccc1-c1cc(C(=O)O)c2c(=O)n(C)c(=O)n(Cc3ccccc3)c2n1	Rce1 inhib active
CCCCNc1cc(NC(C)=O)cc2cc(OC)c(OC)cc12	M18AAP inhibitor 28.1 (no result: Rce1 inhib)
CCOC(=O)c1c(-c2ccccc2)oc2ccc(O)c(CN(C)C)c12	Kir21 inh -6.38
Cc1cc(C)n(CCC(=O)N=Nc2c(O)[nH]c3ccc(Br)cc23)n1	none
N#Cc1ccccc1CCN1C(=O)c2ccccc2C1=O	none
CCn1cc(CCC(=O)NC(C)c2ccccc2)c2ccccc21 (configuration not stated)	Kir21 inh -6.1
Cc1c(Cl)cccc1NC(=O)N1CCN(C(=O)c2ccco2)CC1	none
C/C(=N\NC(=O)c1ccncc1)c1cccc(NC(=O)c2ccc(C(C)(C)C)cc2)c1	none
OCCN1CCN(Cc2cccc(Oc3ccc(Cl)cc3)c2)CC1	Kir21 inh -5.2
c1coc(-c2nc(-c3ccco3)c(-c3ccco3)nc2-c2ccco2)c1	M18AAP inhibitor 60 (no result: Rce1 inhib)
COc1cccc(/C=N/NC(=O)C(=O)N/N=C/c2cccc(OC)c2O)c1O	none (no result: Kir21 inh, Rce1 inhib)
CC1(C)CC(NS(=O)(=O)c2ccc(C(C)(C)C)cc2)CC(C)(C)N1	none (no result: Rce1 inhib)
COCCOC(=O)c1c(C)oc2ccc(O)c(CN3CCC(C)CC3)c12	none
O=C1NN(c2ccccc2)C(=O)/C1=C\c1ccc2c(c1)OCO2	M18AAP inhibitor 29
CN1CCN(c2ccc(NC(=O)c3ccc(-c4ccc(Br)cc4)o3)cc2)CC1	DNA FID counter 42.9
Cc1csc(NC(=O)CCC(=O)N(CC(=O)NC2CCCC2)Cc2ccccc2)n1	none (no result: Rce1 inhib)
O=C(Cc1ccccc1)NC1CCN(Cc2ccccc2)CC1	none
O=C(Nc1ccc(C(=O)N2CCCCC2)cc1)c1ccccc1Br	none
COc1ccc(C)cc1NCc1cccc(OC)c1OC	none
Cc1nc2cc(C)c(C)cc2s1	none
COc1ccc(CN(C(=O)Cc2c[nH]c3ccccc23)C(C(=O)NC2CCCCC2)c2ccc(C)o2)cc1 (configuration not stated)	DNA FID counter 89.0
CCOC(=O)C1CCCN(C(=O)c2cc(Cl)ccc2Cl)C1 (configuration not stated)	none
C/C(=N\N=C(N)N)c1ccc(Cl)cc1Cl	Kir21 inh -7.2
COc1ccc(Cc2nnc(NC(=O)CS(=O)(=O)Cc3ccccc3)s2)cc1	none
CN(C)c1ccc(/C=C/c2ccc3ccccc3[n+]2C)cc1	Kir21 inh -13.9, DNA FID counter 41.7
CNCc1ccccc1Sc1cccc2ccccc12	Kir21 inh -15
O=S(=O)(c1ccc(N2CCOCC2)c(Cl)c1)N1CCOCC1	none
O=C(N/N=C\c1ccc(-c2ccc([N+](=O)[O-])cc2)o1)c1ccc2c(c1)OCO2	none
Cc1ccc(NS(=O)(=O)c2cc(Br)cnc2N)c(Cl)c1	none
COc1cccc(/C=N/NC(=O)c2ccoc2C)c1	none
NS(=O)(=O)c1ccc(N/N=C/c2cn(-c3ccccc3)nc2-c2cccs2)c([N+](=O)[O-])c1	none
OC(CNCc1ccccc1)(c1ccc(F)cc1)c1ccc(F)cc1	Kir21 inh -7.3
COc1ccc2ccccc2c1C1CC(=O)N2CN(C3CCCCC3)CSC2=C1C#N (configuration not stated)	none
O=C(NCc1cccnc1)NC(=O)c1ccc(Cl)cc1	none
Cc1c(Cl)cccc1NC(=O)C1CC2CCC1C2 (configuration not stated)	none (no result: M18AAP inhibitor, DNA FID counter)
O=C1CSC(=S)N1c1cccc(Br)c1	M18AAP inhibitor 29.8
